This is an account of results in PubChem BioAssay (NCATS).

Test [1] is described as follows: Cell Viability - Jurkat (AID 426;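 active = dose-dependent loss of cell ATP signal giving a full or clear fitted curve, ranked by lower potency value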; also: potency is read from the fitted curve at half-maximal effect). Conditions: qHTS. The method in brief:
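qHTS, 1536-well; Jurkat E6-1, 5000 cells/well, complete medium; cpd 40 hr, 37 °C; CellTiter-Glo 20 min RT; luminescence. AC50 by Hill fit.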
(In qHTS, concentration-response curves come from the screen itself.)

Test [2] is described as follows: Cell Viability - N2a (AID 540; active = well fitted curve in the direction sought with a large enough effect; an effect the other way counts as inactive or inconclusive;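 also: cells exposed to compound for 40 h at 37 °C; plate controls were DMSO alone for no effect and tamoxifen control for full effect; nearly all actives have a fitted effect of over 45% in size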). Conditions: N2a mouse neuroblastoma cell viability; activity change, negative = cytotoxicity: at 92.2 µM (top of the series). The gist of the method: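 Luminescent ATP signal (CellTiter-Glo, 20 min at room temperature) served as the viability read-out after N2a cells were treated with compounds for 40 hours at 37 °C. Concentration-response data were fitted to the Hill equation for AC50.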

Test [3] is described as follows: MultiTox-Fluor Cytotoxicity Assay - LYMP1-001 - Live Cells (AID 947; active = well fitted curve in the direction sought with a large enough effect; an effect the other way counts as inactive or inconclusive;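 also: 0% = DMSO only and full inhibition = tetraoctylammonium bromide control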). As to conditions: LYMP1-001 lymphoblastoid cells, live-cell protease fluorescence viability; series mostly up to 92.2 µM.
Test [4] in a line: Cell Viability - LYMP2-004 (AID 966; active = well fitted curve in the direction sought with a large enough effect; an effect the other way counts as inactive or inconclusive;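 also: plate controls were DMSO only for no effect and tetraoctylammonium bromide control for full effect; nearly all actives have a fitted effect of over 65% in size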). Conditions: LYMP2-004 lymphoblastoid cell viability, qHTS; series mostly up to 92.2 µM. The gist of the method: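 Cells seeded 2500/well, rested 5 hr at 37 C, dosed across a concentration series, incubated 24 hr at 37 C, then CellTiter-Glo added for 30 min at room temperature and luminescence read. Hill fitting gave AC50.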
Test [5] can be described thus: Cell Viability - LYMP2-002 (AID 977; active = well fitted curve in the direction sought with a large enough effect; an effect the other way counts as inactive or inconclusive;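 also: plate controls were DMSO only for no effect and 92 µM tetraoctylammonium bromide for full effect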). Conditions: LYMP2-002 lymphoblastoid cell viability, qHTS; series mostly up to 92.2 µM. The gist of the method: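 Luminescent ATP readout (CellTiter-Glo, 30 min room temperature) after 24 h compound exposure at 37 C of a human lymphoblastoid line, 2500 cells/well. AC50 values derived by standard Hill fitting of qHTS concentration-response data.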

The target in test [6] is Bile acid receptor (Homo sapiens) (UniProt Q96RI1). The test can be described thus: qHTS assay for small molecule antagonists of farnesoid X receptor signaling (AID 588526). Also: % is scaled to controls: 0 for no effect and ±100 for the full control effect. As to conditions: HEK293T FXR-UAS-bla, beta-lactamase ratio, antagonist mode; series mostly up to 76.7 µM. The gist of the method: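 Concentration-response titrations were fitted to the Hill equation for half-maximal inhibition and maximal response, with data normalised to 50 uM chenodeoxycholic acid and DMSO control wells. Cells: FXR-UAS-bla HEK293T, dialyzed FBS.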
Bile acid receptor (Homo sapiens), sequence (Q96RI1 whole entry, looked up): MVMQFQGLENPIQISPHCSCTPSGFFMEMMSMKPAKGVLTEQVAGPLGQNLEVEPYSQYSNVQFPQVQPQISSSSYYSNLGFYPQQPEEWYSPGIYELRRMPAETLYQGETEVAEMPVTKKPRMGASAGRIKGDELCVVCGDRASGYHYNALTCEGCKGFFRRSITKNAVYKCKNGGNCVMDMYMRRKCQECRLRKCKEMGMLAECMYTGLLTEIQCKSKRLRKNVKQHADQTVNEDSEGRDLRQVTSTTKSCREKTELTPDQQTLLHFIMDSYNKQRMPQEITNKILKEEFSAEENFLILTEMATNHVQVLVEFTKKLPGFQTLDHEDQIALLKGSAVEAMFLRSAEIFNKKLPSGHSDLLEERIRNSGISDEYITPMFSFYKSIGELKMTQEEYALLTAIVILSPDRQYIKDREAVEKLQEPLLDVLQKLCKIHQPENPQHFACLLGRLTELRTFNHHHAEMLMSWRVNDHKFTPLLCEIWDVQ

The target is the same in test [7]. The test can be described thus: qHTS assay for small molecule agonists of farnesoid X receptor signaling (AID 588527).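 Also: 0% = vehicle basal and 100% = reference agonist.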 As to conditions: HEK293T FXR-UAS-bla, beta-lactamase ratio, 16 h; stronger effect = higher value. The method in brief: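 Read-out: beta-lactamase reporter fluorescence with CCF4 substrate in GeneBLAzer FXR-UAS-bla HEK293T cells, after 16 h compound exposure at 37 C. Response scaled between DMSO basal (0%) and chenodeoxycholic acid at 100 uM (100%).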

Test [8] deals with Glucocorticoid receptor (Homo sapiens) (UniProt P04150). The test can be described thus: qHTS assay for small molecule agonists of glucocorticoid receptor signaling (AID 588532; active = well fitted curve in the direction sought with a large enough effect in the signal ratio, with a control signal flat; the % refers to the signal ratio;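 also: 100% = dexamethasone at 0.1 µM and 0% = DMSO only wells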). Conditions: HeLa MMTV-bla, beta-lactamase ratio, agonist, 18 h; stronger effect = higher value; percent of dexamethasone control, DMSO zero. The gist of the method: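 Stimulation of a glucocorticoid response element-driven beta-lactamase gene was measured in HeLa cells. Responses were scaled between DMSO basal and 0.1 uM dexamethasone, then fitted for half-maximal stimulation.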
Glucocorticoid receptor (Homo sapiens), sequence (P04150 whole entry, looked up): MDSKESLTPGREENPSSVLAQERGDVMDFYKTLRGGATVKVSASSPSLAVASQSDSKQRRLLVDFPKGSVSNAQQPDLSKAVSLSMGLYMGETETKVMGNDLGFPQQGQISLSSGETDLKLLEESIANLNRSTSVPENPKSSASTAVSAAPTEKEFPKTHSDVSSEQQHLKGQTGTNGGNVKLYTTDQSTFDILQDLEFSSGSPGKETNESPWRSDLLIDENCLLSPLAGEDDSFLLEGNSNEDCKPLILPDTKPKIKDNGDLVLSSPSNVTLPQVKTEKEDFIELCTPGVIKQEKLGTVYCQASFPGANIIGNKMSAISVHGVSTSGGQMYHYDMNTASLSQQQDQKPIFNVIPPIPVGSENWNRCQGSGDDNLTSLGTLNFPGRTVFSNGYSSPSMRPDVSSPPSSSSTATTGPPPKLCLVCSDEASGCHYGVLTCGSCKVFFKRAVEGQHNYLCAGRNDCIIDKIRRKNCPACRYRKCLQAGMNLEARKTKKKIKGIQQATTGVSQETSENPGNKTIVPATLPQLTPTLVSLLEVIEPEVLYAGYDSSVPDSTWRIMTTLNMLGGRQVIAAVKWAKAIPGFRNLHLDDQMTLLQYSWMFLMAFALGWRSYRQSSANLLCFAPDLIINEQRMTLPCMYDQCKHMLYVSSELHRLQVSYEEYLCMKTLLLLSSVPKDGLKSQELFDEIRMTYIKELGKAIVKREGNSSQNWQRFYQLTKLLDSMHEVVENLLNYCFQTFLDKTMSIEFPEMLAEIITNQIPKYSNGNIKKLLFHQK

The target of test [9] is Peroxisome proliferator-activated receptor delta (Homo sapiens) (UniProt Q03181). Nature of the test: qHTS assay for small molecule agonists of peroxisome proliferator-activated receptor delta signaling (AID 588534).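 Also: 0% = DMSO basal wells and 100% = positive control agonist at 10 µM.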 As to conditions: HEK293T PPARdelta-UAS-bla, beta-lactamase ratio, 18 h; series mostly up to 76.7 µM. The gist of the method:
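Fluorescence from CCF4 substrate cleavage by beta-lactamase reporter, read 2 hrs at RT, measured agonist activity. Compounds were tested with 18 hrs exposure at 37 C. Concentration-response data fitted to Hill equation.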

Test [10] can be described thus: qHTS assay for small molecule antagonists of peroxisome proliferator-activated receptor delta signaling (AID 588535; active = well fitted inhibition curve with a large enough effect in the signal ratio, with a control signal flat, not every such curve was filed as active; the % refers to the signal ratio;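 as to max response: cells co-treated with a PPAR-delta agonist as stimulator during compound exposure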). As to conditions: HEK293T PPARd-UAS-bla, beta-lactamase FRET ratio, 18 h; 460 nm channel. The method in brief: (§1)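 Reporter: UAS-bla under PPAR-delta response element, HEK293T host. Medium: 2% charcoal/dextran FBS. Dosing: titration, 18 hrs, 37 C. Detection: CCF4, 2 hrs RT, 405 ex/460 and 530 em.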

Test [11] has as its target Peroxisome proliferator-activated receptor delta (Homo sapiens) (UniProt Q03181). Described as above. Conditions: HEK293T PPARd-UAS-bla, beta-lactamase FRET ratio, 18 h; series mostly up to 76.7 µM. The method in brief:
as §1

Test [12] has as its target Peroxisome proliferator-activated receptor gamma (Homo sapiens) (UniProt P37231). Nature of the test: qHTS assay for small molecule antagonists of peroxisome proliferator-activated receptor gamma signaling (AID 588537; active = well fitted inhibition curve with a large enough effect in the signal ratio, with a control signal flat, not every such curve was filed as active; the % refers to the signal ratio;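 also: reporter cells co-stimulated with 50 nM rosiglitazone agonist during compound treatment; % of control where 0% means no effect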). Conditions: HEK293 PPARg-UAS-bla, beta-lactamase ratio, antagonist mode; series mostly up to 76.8 µM. The method in brief: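 We seeded GeneBLAzer HEK293 reporter cells at 3000 per well, allowed 6-6.5 h attachment at 37 C, then co-treated with test compound titrations and 50 nM rosiglitazone overnight (16 h). Inhibition was quantified from 460/530 nm emission ratios.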

Test [13] can be described thus: qHTS assay for small molecule agonists of the antioxidant response element (ARE) signaling pathway (AID 651741; active = well fitted activation curve with a large enough effect in the signal ratio; the % refers to the signal ratio; also: % of control where 0% means no effect). As to conditions: HepG2 ARE-bla reporter, beta-lactamase FRET ratio, 16 h; series mostly up to 96 µM. The gist of the method:
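Compounds in DMSO are pinned onto HepG2 ARE-bla cells (2,000/well) that were preincubated 5 h; plates stay 16 h at 37 C, then beta-lactamase activity is detected with LiveBLAzer B/G substrate by fluorescence.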

Test [14] in a line: qHTS assay for small molecule disruptors of the mitochondrial membrane potential - 5 hr assay (AID 651755). Also: % is scaled to controls: 0 for no effect and ±100 for the full control effect; nearly all actives have a fitted effect of over 40% in size. As to conditions: JC-1-type ratio dye; series mostly up to 92.2 µM. The method in brief:
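HepG2 cells, attached overnight at 37C, were exposed to compound or DMSO for 5 hr at 37C, 5% CO2. Mito-MPS dye was then added for 30 min, and fluorescence read at 490/535 nm (monomers) and 540/590 nm (aggregates).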

The nature of test [15]: Cell Viability - LYMP2-001 (AID 921; active = well fitted curve in the direction sought with a large enough effect; an effect the other way counts as inactive or inconclusive;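 also: 0% = DMSO only and full inhibition = tetraoctylammonium bromide control wells; nearly all actives have a fitted effect of over 70% in size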). Conditions: LYMP2-001 lymphoblastoid cell viability; series mostly up to 92.2 µM. The method in brief:
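Human lymphoblastoid LYMP2-001 cells, 2500 per well, in complete medium, treated 24 h at 37 C. Viability from cellular ATP by CellTiter-Glo luminescence; AC50 from Hill-equation fits of qHTS concentration-response.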

For test [16], the target named is Estrogen receptor (Homo sapiens) (UniProt P03372). The test can be described thus: qHTS assay for small molecule antagonists of estrogen receptor alpha signaling (AID 588513; active = well fitted curve in the direction sought with a large enough effect in the signal ratio, with a control signal flat, not every such curve was filed as active; the % refers to the signal ratio; also: % is scaled to controls: 0 for no effect and ±100 for the full control effect). Conditions: ER-alpha-UAS-bla HEK293, beta-lactamase ratio, antagonist mode; series mostly up to 76.9 µM. The method in brief: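 ER-alpha-UAS-bla GripTite HEK 293 cells in 2% charcoal/dextran-treated FBS medium; compounds titrated (1:2, duplicate), then stimulated with 0.5 nM 17-beta-estradiol for 18 h at 37C. CCF4 beta-lactamase fluorescence; Hill-fit IC50 and efficacy.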
Estrogen receptor (Homo sapiens), sequence (P03372 whole entry, looked up): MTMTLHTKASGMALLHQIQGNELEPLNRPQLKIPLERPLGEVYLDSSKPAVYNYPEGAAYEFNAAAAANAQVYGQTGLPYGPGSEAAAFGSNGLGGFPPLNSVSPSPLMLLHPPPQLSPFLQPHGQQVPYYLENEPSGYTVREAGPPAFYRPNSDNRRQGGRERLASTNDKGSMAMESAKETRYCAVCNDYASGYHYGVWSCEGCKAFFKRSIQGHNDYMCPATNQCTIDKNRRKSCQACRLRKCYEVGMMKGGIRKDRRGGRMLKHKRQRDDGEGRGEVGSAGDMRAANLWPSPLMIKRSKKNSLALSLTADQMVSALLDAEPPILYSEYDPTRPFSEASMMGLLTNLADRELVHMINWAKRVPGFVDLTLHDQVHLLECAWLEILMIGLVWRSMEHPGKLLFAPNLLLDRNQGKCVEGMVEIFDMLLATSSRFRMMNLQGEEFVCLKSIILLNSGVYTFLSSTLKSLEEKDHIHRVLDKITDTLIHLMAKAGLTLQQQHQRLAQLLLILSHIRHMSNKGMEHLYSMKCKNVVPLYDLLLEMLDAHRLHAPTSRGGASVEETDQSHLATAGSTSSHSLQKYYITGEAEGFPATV

Test [17] deals with Vitamin D3 receptor (Homo sapiens) (UniProt P11473). The test can be described thus: qHTS assay for small molecule antagonists of vitamin D receptor signaling (AID 588541).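 Also: receptor activated by calcitriol during compound treatment; % is scaled to controls: 0 for no effect and ±100 for the full control effect.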 Conditions: HEK293T VDR-UAS-bla, beta-lactamase ratio, antagonist mode; series mostly up to 76.7 µM. The gist of the method:
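VDR-UAS-bla HEK293T cells (2000/well, 2% charcoal-stripped FBS) were treated with titrated compounds plus 1-alpha,25-dihydroxyvitamin D3 (50 nM or 3 nM final) for 16 h at 37 C. CCF4 beta-lactamase fluorescence was read; Hill fits gave IC50.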

Test [18] is described as follows: qHTS assay for small molecule disruptors of the mitochondrial membrane potential - 1 hr assay (AID 651754). Also: potency is read from the fitted curve at half-maximal effect; nearly all actives have a fitted effect of over 35% in size. As to conditions: series mostly up to 92.2 µM. The gist of the method: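 HepG2, 2,000 cells/well, overnight attachment; cpd or DMSO 1 hr, 37C/5% CO2; Mito-MPS dye 30 min, 37C; fluorescence monomer (490/535) and aggregate (540/590).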
A short description of test [19]: Cell Viability - LYMP1-003 - Assay at 24 hr (AID 963; active = well fitted curve in the direction sought with a large enough effect; an effect the other way counts as inactive or inconclusive;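 also: plate controls were DMSO only for no effect and tetraoctylammonium bromide positive control for full effect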). Conditions: LYMP1-003 lymphoblastoid cell viability; series mostly up to 92.2 µM. The gist of the method:
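Cells seeded at 2500/well, 5 hr at 37 C; compounds added; 24 hr at 37 C; CellTiter-Glo added, 30 min room temperature; luminescence read. Decrease in ATP taken as cytotoxicity, AC50 from Hill modelling.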

Test [20] addresses Estrogen receptor (Homo sapiens) (UniProt P03372). Nature of the test: qHTS assay for small molecule agonists of estrogen receptor alpha signaling (AID 588514).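 Also: 0% = vehicle only and 100% = reference agonist; nearly all actives have a fitted effect of over 70% in size.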 Conditions: ER-alpha-UAS-bla HEK293, beta-lactamase ratio, 18 h; series mostly up to 76.8 µM. The method in brief:
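Cells were plated at 5000/well, incubated 4 hrs at 37 C, dosed with compound titration series, incubated 18 hrs at 37 C, loaded with CCF4 dye for 2 hrs at RT, then fluorescence was read.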

SMILES strings stand for the structures. Results filed as inconclusive are left out. Active and inactive are the calls of the source. Unless noted, calls follow the shape of the full dose curve.

Peroxisome proliferator-activated receptor delta (Homo sapiens), sequence (Q03181 whole entry, looked up): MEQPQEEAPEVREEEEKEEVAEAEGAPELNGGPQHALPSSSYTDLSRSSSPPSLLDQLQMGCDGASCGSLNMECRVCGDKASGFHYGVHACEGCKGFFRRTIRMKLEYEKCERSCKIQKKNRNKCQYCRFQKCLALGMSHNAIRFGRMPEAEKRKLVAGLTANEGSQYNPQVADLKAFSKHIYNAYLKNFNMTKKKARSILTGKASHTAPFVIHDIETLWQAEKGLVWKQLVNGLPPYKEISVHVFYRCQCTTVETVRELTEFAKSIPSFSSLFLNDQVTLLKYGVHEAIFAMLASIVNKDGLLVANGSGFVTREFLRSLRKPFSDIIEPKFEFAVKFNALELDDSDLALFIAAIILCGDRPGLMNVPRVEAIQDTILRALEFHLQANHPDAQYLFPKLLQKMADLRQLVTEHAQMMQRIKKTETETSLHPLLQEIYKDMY
Vitamin D3 receptor (Homo sapiens), sequence (P11473 whole entry, looked up): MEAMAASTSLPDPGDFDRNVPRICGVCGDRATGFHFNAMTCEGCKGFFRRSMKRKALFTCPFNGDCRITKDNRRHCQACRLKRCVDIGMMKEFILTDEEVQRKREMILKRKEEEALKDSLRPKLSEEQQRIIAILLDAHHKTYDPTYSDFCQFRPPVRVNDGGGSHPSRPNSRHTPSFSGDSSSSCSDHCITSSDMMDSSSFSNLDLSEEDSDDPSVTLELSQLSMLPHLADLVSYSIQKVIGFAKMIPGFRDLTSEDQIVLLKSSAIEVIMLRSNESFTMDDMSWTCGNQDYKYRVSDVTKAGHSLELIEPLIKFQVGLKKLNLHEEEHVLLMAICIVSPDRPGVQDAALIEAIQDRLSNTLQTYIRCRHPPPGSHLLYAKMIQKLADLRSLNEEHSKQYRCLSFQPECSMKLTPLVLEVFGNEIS
Peroxisome proliferator-activated receptor gamma (Homo sapiens), sequence (P37231 whole entry, looked up): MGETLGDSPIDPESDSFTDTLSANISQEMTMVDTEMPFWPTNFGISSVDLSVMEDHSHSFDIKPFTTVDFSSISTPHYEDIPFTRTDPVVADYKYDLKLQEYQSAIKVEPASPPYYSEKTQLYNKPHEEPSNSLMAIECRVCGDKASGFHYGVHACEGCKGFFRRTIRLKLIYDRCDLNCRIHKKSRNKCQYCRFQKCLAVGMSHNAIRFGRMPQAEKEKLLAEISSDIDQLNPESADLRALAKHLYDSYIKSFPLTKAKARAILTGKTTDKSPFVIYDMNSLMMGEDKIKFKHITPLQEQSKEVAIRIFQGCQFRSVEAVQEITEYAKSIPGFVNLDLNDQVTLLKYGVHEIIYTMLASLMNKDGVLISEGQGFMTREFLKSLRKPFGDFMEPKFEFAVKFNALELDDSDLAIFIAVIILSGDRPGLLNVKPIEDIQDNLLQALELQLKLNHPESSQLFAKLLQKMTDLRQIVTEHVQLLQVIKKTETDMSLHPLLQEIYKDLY

With `N#CC(O)c1ccccc1` (centres undefined), in [1], the Potency is > 92 µM (inactive). Moreover, the Potency entry in test [2], in test [4], in test [5], in test [12], in [13] and in test [14] was “inactive” in each case. Further, the molecule was classed as inactive in test [3], in test [6], in test [9] and in test [11]. In addition, the activation is -0.559% (inactive) in [7] and -0.987% (inactive) in test [8]. Moreover, the max response in [10] turned out to be 6.88%.

As to `Cc1cc(C)cc(OP(=O)(Oc2cc(C)cc(C)c2)Oc2cc(C)cc(C)c2)c1`, the activity change, negative = cytotoxicity in [2] is -83.5% (active). For the same molecule, the Potency entry in test [15], in test [4], in test [5], in test [16] and in test [12] was “inactive” in each case. The activation in test [7] is 0.362% (inactive); in test [8] it was -3.84% (inactive). Besides, the result in test [17] was inactive. In test [18], the Potency was 11.9 µM (active).

For `C=CCOCC1CO1` (centres undefined), the molecule was called inactive in test [3], in [19], in test [6] and in test [17]. For the same molecule, the Potency entry in [5], in [16], in [20] and in test [13] was “inactive” in each case. Further, the activation is -2.32% (inactive) in test [7] and 4.14% (inactive) in test [8].
